This is an account of results in the antibiotic and cytotoxicity screens of Wong et al. (2023).

The structures appear in SMILES notation. Out of some 39,000 compounds screened, about 1,500 (3.8%) were called active. The sample holds actives, similar compounds and a random draw of the others, so the mix is not that of the screen.

The experiment has as its system HSkMC (human skeletal muscle cells). The experiment can be described thus: cytotoxicity call (relative viability < 0.9). The note with it: 10 µM.
For the molecule `CC(NCCc1ccc(O)cc1)C(O)c1ccc(O)cc1.Cl` (stereo not drawn), the cytotoxicity call was “inactive”.

In the case of `C[C@@H](NC(=O)C[C@H]1CC[C@@H](NC(=O)CN2CCOCC2)[C@H](CO)O1)c1ccccc1`, the cytotoxicity call was “inactive”.

For `C[C@@H]1CN([C@H](C)CO)C(=O)c2cc(NC(=O)Cc3ccccc3)ccc2O[C@@H]1CN(C)Cc1ccc(Oc2ccccc2)cc1`, the cytotoxicity call was “inactive”.

For `C[C@@H]1CN([C@@H](C)CO)C(=O)c2cc(NC(=O)Nc3ccc(C(F)(F)F)cc3)ccc2O[C@@H]1CN(C)Cc1ccc(C(=O)Nc2ccccc2N)cc1`, the cytotoxicity call is “inactive”.

For the molecule `C[C@H](CO)N1C[C@H](C)[C@H](CN(C)S(C)(=O)=O)OCCCC[C@H](C)Oc2ccc(NC(=O)CCCN(C)C)cc2C1=O`, the cytotoxicity call was “inactive”.

Consider `C[C@@H]1CCCCO[C@H](CN(C)C(=O)Nc2cccc3ccccc23)[C@H](C)CN([C@H](C)CO)C(=O)c2cc(NC(=O)C3CCCCC3)ccc2O1`, for which the cytotoxicity call was “inactive”.

With `C[C@@H]1CN([C@H](C)CO)C(=O)c2cc(NC(=O)Nc3ccc(C(F)(F)F)cc3)ccc2O[C@@H](C)CCCCO[C@H]1CN(C)S(=O)(=O)c1ccc(Cl)cc1`, the cytotoxicity call was “inactive”.

Take `O=C(C[C@H]1CC[C@@H]2[C@H](COC[C@H](O)CN2C(=O)Nc2cccc(Cl)c2)O1)NCCCN1CCOCC1`: the cytotoxicity call was “inactive”.

Consider `Cc1noc(C)c1S(=O)(=O)Nc1ccc2c(c1)C(=O)N([C@H](C)CO)C[C@H](C)[C@@H](CN(C)Cc1ccc(Cl)c(Cl)c1)OCCCC[C@H](C)O2`, for which the cytotoxicity call was “inactive”.

Take `C[C@H]1CN([C@@H](C)CO)C(=O)c2cccc(NC(=O)Nc3ccc(C(F)(F)F)cc3)c2O[C@H]1CN(C)S(=O)(=O)c1ccc(Cl)cc1`: the cytotoxicity call was “active”.

With `C[C@H](CO)N1C[C@H](C)[C@@H](CN(C)C(=O)Nc2cccc3ccccc23)Oc2ccc(NC(=O)Nc3ccc4c(c3)OCO4)cc2C1=O`, the cytotoxicity call was “inactive”.

For the molecule `C[C@@H]1CCCCO[C@H](CN(C)C(=O)Nc2ccc(C(F)(F)F)cc2)[C@H](C)CN([C@@H](C)CO)C(=O)c2cc(NS(=O)(=O)c3ccc(Cl)cc3)ccc2O1`, the cytotoxicity call is “inactive”.

With `COc1ccc(S(=O)(=O)Nc2ccc3c(c2)C(=O)N([C@@H](C)CO)C[C@@H](C)[C@@H](CN(C)Cc2ccc(Cl)c(Cl)c2)O3)cc1`, the cytotoxicity call is “active”.

Turning to `C[C@@H]1CCCCO[C@H](CN(C)CC2CCCCC2)[C@H](C)CN([C@H](C)CO)C(=O)c2cc(NC(=O)Nc3ccc(C(F)(F)F)cc3)ccc2O1`, the cytotoxicity call is “active”.

For the molecule `COc1ccc(CN(C)C[C@H]2OCCCC[C@@H](C)Oc3ccc(NC(=O)Nc4cccc5ccccc45)cc3C(=O)N([C@@H](C)CO)C[C@H]2C)cc1`, the cytotoxicity call is “active”.

Turning to `C[C@@H]1CN([C@H](C)CO)C(=O)Cc2cc(NC(=O)Cc3ccccc3)ccc2O[C@H]1CN(C)C(=O)Nc1cccc2ccccc12`, the cytotoxicity call is “inactive”.

Turning to `CC(C)CC(=O)Nc1cncc(-c2ccc3[nH]nc(-c4nc5cncc(-c6cccc(F)c6)c5[nH]4)c3c2)c1`, the cytotoxicity call is “active”.

As for `COc1ccc2c3c([nH]c2c1)[C@@H](CO)N(Cc1ccc(cc1)Cl)C[C@]13CN(CCc2ccccc2)C1`, the cytotoxicity call was “active”.

As to `C[C@@H]1CN([C@@H](C)CO)C(=O)c2cc(C#CC3(O)CCCC3)cnc2O[C@@H]1CN(C)C(=O)CN(C)C`, the cytotoxicity call is “inactive”.

For the molecule `C[C@@H]1CCCCO[C@@H](CN(C)Cc2ccc(C(F)(F)F)cc2)[C@H](C)CN([C@H](C)CO)C(=O)c2cc(NC(=O)c3ccncc3)ccc2O1`, the cytotoxicity call was “inactive”.

Regarding `Cc1ccc(S(=O)(=O)Nc2ccc3c(c2)CC(=O)N([C@@H](C)CO)C[C@H](C)[C@H](CN(C)Cc2ccc(-c4ccccc4)cc2)O3)cc1`, the cytotoxicity call was “active”.

As to `C=CCC[C@@H](Cc1ccc(F)cc1)C(=O)OC[C@H]1CCCN1C(=O)[C@@H](CC=C)CC(=O)N(CCO)Cc1ccccc1`, the cytotoxicity call is “inactive”.

As for `COc1ccc(NC(=O)Nc2ccc3c(c2)C(=O)N([C@H](C)CO)C[C@@H](C)[C@H](CN(C)Cc2ccc(C(F)(F)F)cc2)OCCCC[C@@H](C)O3)cc1`, the cytotoxicity call was “inactive”.

Take `C[C@@H]1CN([C@H](C)CO)C(=O)Cc2cc(NS(=O)(=O)c3cccs3)ccc2O[C@@H]1CN(C)Cc1ccncc1`: the cytotoxicity call is “inactive”.

As for `COc1cccc2c1C(=O)c1c(O)c3c(c(O)c1C2=O)CC(O)(C(=O)CO)CC3OC1CC(N)C(O)C(C)O1.Cl` (stereo not drawn), the cytotoxicity call is “inactive”.

`COC[C@@H](C)NC(=O)C1CN(C(C)=O)C1`: the cytotoxicity call is “inactive”.

Regarding `Cc1noc(C)c1S(=O)(=O)Nc1ccc2c(c1)C(=O)N([C@H](C)CO)C[C@H](C)[C@H](CN(C)S(=O)(=O)c1cn(C)cn1)OCCCC[C@@H](C)O2`, the cytotoxicity call is “inactive”.

Turning to `C[C@H]1CN([C@@H](C)CO)C(=O)c2cccc(NC(=O)CCCCCC(=O)Nc3ccccc3N)c2O[C@@H]1CN(C)Cc1ccccc1`, the cytotoxicity call is “active”.

On to `C[C@H](CO)N1C[C@H](C)[C@H](CN(C)C(=O)Nc2cccc3ccccc23)Oc2c(NC(=O)Nc3ccc(C(F)(F)F)cc3)cccc2C1=O`, for which the cytotoxicity call was “inactive”.

On to `C[C@H](CO)N1C[C@H](C)[C@H](CN(C)S(=O)(=O)c2cccs2)Oc2c(NS(=O)(=O)c3cn(C)cn3)cccc2C1=O`, for which the cytotoxicity call was “inactive”.

Take `Cc1ncc([N+](=O)[O-])n1C[C@@H](O)CCl`: the cytotoxicity call is “inactive”.

On to `CC(C)C#Cc1cnc2c(c1)C(=O)N([C@@H](C)CO)C[C@H](C)[C@@H](CN(C)C(=O)c1ccc3c(c1)OCO3)O2`, for which the cytotoxicity call was “inactive”.

Take `C=CCC[C@H](Cc1ccc(F)cc1)C(=O)O[C@@H](CNC(=O)[C@H](CC=C)CC(=O)N(CCO)Cc1ccccc1)c1ccccc1`: the cytotoxicity call is “inactive”.

For `COc1ccc(C#Cc2ccc3c(c2)O[C@@H](CN(C)C(C)=O)[C@@H](C)CN([C@H](C)CO)S3(=O)=O)cc1`, the cytotoxicity call was “inactive”.

Turning to `C[C@H](CO)N1C[C@H](C)[C@@H](CN(C)Cc2ccc(C(F)(F)F)cc2)OCCCC[C@H](C)Oc2ccc(NS(=O)(=O)c3ccc(F)cc3)cc2C1=O`, the cytotoxicity call is “inactive”.

Take `CCOc1ccc(S(N)(=O)=O)cc1`: the cytotoxicity call was “inactive”.

Consider `COC(=O)CCCCCCC(=O)Nc1ccc([C@H]2O[C@@H](CSc3nc(-c4ccccc4)c(-c4ccccc4)o3)C[C@H](c3ccc([N+](=O)[O-])cc3)O2)cc1`, for which the cytotoxicity call was “inactive”.

As to `COc1ccc(NC(=O)Nc2cccc3c2O[C@@H](CN(C)Cc2ccc(C(F)(F)F)cc2)[C@@H](C)CN([C@H](C)CO)C3=O)cc1`, the cytotoxicity call is “inactive”.

Turning to `C[C@H]1CN([C@@H](C)CO)C(=O)c2ccccc2-c2ccccc2CO[C@@H]1CN(C)Cc1ccccc1C(F)(F)F`, the cytotoxicity call was “active”.

On to `CC(C)C[C@H](NP(=O)(O)O[C@H]1O[C@@H](C)[C@@H](O)[C@@H](O)[C@@H]1O)C(=O)N[C@H](Cc1c[nH]c2ccccc12)C(=O)O`, for which the cytotoxicity call is “inactive”.

Take `C[C@@H]1CN([C@H](C)CO)C(=O)Cc2cc(NC(=O)Cc3cn(C)c4ccccc34)ccc2O[C@@H]1CN(C)Cc1ccc(C(=O)Nc2ccccc2N)cc1`: the cytotoxicity call is “inactive”.

On to `C[C@@H]1CN([C@@H](C)CO)S(=O)(=O)c2ccc(-c3cccnc3)cc2O[C@H]1CN(C)CC1CCOCC1`, for which the cytotoxicity call was “inactive”.

With `C[C@H]1CN([C@@H](C)CO)C(=O)c2cc(NC(=O)Nc3ccc(C(F)(F)F)cc3)ccc2O[C@@H]1CN(C)C(=O)Nc1ccccc1`, the cytotoxicity call is “inactive”.
